Compound activity from PubChem BioAssay.
Tau filament bind – tau filament binding. P10636. recombinant tau filaments, thioflavin S fluorescence, 15 h; filaments grown with octadecylsulfate alongside compound. Potency, µM (titrated, usually from 57.1 µM), inactives show at the highest dose activity change, negative = inhibition. hit rate 2% among 71,000;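 also: potency is read from the fitted curve at half-maximal effect; % is scaled to controls: 0 for no effect and ±100 for the full control effect; actives lower thioflavin S fluorescence by blocking filaments or displacing dye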
Target sequence (P10636 whole entry, looked up): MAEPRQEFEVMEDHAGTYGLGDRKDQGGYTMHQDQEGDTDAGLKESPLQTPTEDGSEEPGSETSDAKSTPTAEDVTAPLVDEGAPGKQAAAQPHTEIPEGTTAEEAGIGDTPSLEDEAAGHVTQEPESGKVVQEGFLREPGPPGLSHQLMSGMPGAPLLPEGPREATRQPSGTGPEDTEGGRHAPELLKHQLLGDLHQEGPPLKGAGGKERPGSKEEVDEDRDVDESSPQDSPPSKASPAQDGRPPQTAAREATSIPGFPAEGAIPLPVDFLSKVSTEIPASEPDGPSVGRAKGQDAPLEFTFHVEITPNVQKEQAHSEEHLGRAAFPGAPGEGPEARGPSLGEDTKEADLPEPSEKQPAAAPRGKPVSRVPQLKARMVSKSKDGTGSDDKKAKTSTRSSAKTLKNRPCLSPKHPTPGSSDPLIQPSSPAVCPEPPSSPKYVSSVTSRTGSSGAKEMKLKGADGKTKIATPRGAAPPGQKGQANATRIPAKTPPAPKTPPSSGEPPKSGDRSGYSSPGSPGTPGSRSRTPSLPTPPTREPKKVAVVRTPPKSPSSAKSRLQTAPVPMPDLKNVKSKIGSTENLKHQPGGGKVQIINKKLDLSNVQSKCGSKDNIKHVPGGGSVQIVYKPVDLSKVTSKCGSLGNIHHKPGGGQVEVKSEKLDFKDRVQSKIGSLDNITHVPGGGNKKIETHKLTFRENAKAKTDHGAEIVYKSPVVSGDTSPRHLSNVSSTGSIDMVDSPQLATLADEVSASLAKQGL
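Quantitative HTS: thioflavine S signal from ODS-induced tau filaments, excited at 450 nm, emission 510 nm. Conditions: 1 uM tau, 30 uM ODS, 15 h at 37 C, pH 7.4.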
GFP derepression – derepresses silenced GFP locus in mouse C127i cells. Potency, µM (series often up to 46.1 µM), inactives show at the top dose GFP derepression (activation). AID 597. hit rate 0.09% among 68,000. mouse C127i GFP locus derepression, cytometry, 30 h; also: % of control where 0% means no effect
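Derepression screen: silenced CMV-GFP reporter in murine C127i cells, 30 h compound incubation at 37 C, washed cells imaged by laser-scanning cytometer to enumerate GFP-expressing objects of 20 to 120 um.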
Ub-GFP proteasome – inhibits proteasome, raising ubiquitin-GFP reporter fluorescence. Potency, µM (titrated, usually from 45.9 µM), for the others: top-dose activation (GFP accumulation), usual class: activators. 67,000 tested, under 10 active. Ubiquitin-GFP reporter cells, proteasome inhibition, GFP fluorescence; response scale: untreated = 0%, 10 µM MG-132 = 100%; active = well fitted activation curve with a large enough effect, not every such curve was filed as active; inconclusive = small, poorly fitted or top-dose-only effect, or another doubt; inactive = no such curve, though single readings can be large or run the other way; also: potency is read from the fitted curve at half-maximal effect
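U2OS Ub(G76V)-GFP reporter; O/N plating, 0.5% FBS; cpd 46 uM–2.9 nM, 4 h, 37 °C; GFP+ cell count, 488/515 nm; norm. to basal vs 10 uM MG-132; CRC fit.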
15-hLO-2 inh – inhibitors of human 15-lipoxygenase 2 (ALOX15B); O15296; purified 15hLO-2, xylenol orange hydroperoxide absorbance; Potency, µM (series often up to 57.1 µM), without a hit: at the top dose activity change, negative = inhibition, actives largely listed as inhibitors; hit rate 0.56% among 110,000; also: potency is read from the fitted curve at half-maximal effect; % is scaled to controls: 0 for no effect and ±100 for the full control effect; nearly all actives have a fitted effect of over 60% in size
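Screening format was qHTS against 50 nM purified 15hLO-2 in Hepes pH 7.5 with detergent. Activity follows hydroperoxide formation from 45 uM arachidonic acid, measured as 573:405 nm absorbance ratio of the ferric-xylenol orange complex.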
ALOX15 inhib – blocks human 15-lipoxygenase activity; P16050; purified 15hLO-1, xylenol orange hydroperoxide absorbance; Potency, µM (top dose mostly 57.1 µM), without a hit: top-dose activity change, negative = inhibition, usual class: inhibitors; hit rate 1.4% among 74,000; AID 887; also: potency is read from the fitted curve at half-maximal effect; % is scaled to controls: 0 for no effect and ±100 for the full control effect; nearly all actives have a fitted effect of over 55% in size
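40 nM 15hLO-1 + cpd, 15 min RT; start w/ 50 uM AA (final), 6 min RT; stop/detect w/ 200 uM XO + 300 uM Fe(II) in 50 mM H2SO4, 30 min; A573/A405. Buffer 25 mM Hepes pH 7.5, 0.01% Triton X-100. No-enzyme wells as negative control.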
HBB splice mod – modulators of hemoglobin beta chain splicing; HBB splicing reporter cell assay, activation; EGFP reporter with mutant IVS2-654 intron; response scale: normalised to 500 nM splice-correcting PNA; Potency, µM (titrated, usually from 46.1 µM), inactives show at the top dose activation, usual class: activators; hit rate 0.06% among 65,000; also: potency is read from the fitted curve at half-maximal effect; 0% is about no effect
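HeLa cells stably expressing EGFP interrupted by mutant beta-globin intron 2 (IVS2-654), 500/well in 2% FCS. Treated with compound for 2 days at 37C. Splicing correction scored as total well GFP intensity (488 nm excitation, 500-520 nm emission); 500 nM antisense PNA served as control.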
* marks the source's active call; other numbers are inactive results; ! = not confirmed by another sample; [ ] = another dose, or the depositor's remark. In the library only some 2.3% were active in any assay of this set; here they are far more common. Unless noted, calls follow the shape of the dose curve; as a rule, active = well fitted curve in the direction sought with a large enough effect; inconclusive = small, poorly fitted or top-dose-only effect, or another doubt; inactive = no such curve, though single readings can be large; an effect the other way counts as inactive or inconclusive.

How did Cc1ccc(-c2nc3ncccn3c2NC2CCCC2)o1 do in these assays?
Tau filament bind: 13µM*; GFP derepression: -4%; Ub-GFP proteasome: -9%; 15-hLO-2 inh: -29%; ALOX15 inhib: 3%; HBB splice mod: -3%

Results for COc1ccc(N=c2oc3c(OC)cccc3cc2C(=O)NCc2ccco2)cc1OC ?
Tau filament bind: 1.3µM*; GFP derepression: inconclusive; Ub-GFP proteasome: -5%; 15-hLO-2 inh: -2%; ALOX15 inhib: -1%

How did CCOc1cccc(C(=O)Nc2ccc(N(CC)CC)cc2)c1 do in these assays?
Tau filament bind: 3.2µM*; GFP derepression: -2%; Ub-GFP proteasome: 23%[9.17 µM]; 15-hLO-2 inh: -23%; ALOX15 inhib: -27%[11.4 µM]; HBB splice mod: -2%[0.0738 µM]

How did CCOc1ccc2[nH]c(=O)c(=O)[nH]c2c1 do in these assays?
Tau filament bind: 10µM*; GFP derepression: 0%; Ub-GFP proteasome: -2%; 15-hLO-2 inh: -3%; ALOX15 inhib: 2%; HBB splice mod: -1%

Results for Fc1ccc(-c2nc3nc4ccccc4nc3n2Cc2ccco2)cc1 ?
Tau filament bind: 16µM*; GFP derepression: 2%; Ub-GFP proteasome: 3%; 15-hLO-2 inh: -14%; ALOX15 inhib: -24%; HBB splice mod: -1%[57.5 µM]

Results for CCCCCCCC/C=C\CCCCCCCC(=O)N(CCO)CCO ?
Tau filament bind: 78%; 15-hLO-2 inh: 2%; ALOX15 inhib: 1.3µM*; HBB splice mod: 0%

Results for C[N@+]1(CCC(=O)c2ccccc2)CC[C@H]2CC[C@H](C2)C1 ?
Tau filament bind: 7%[11.4 µM]; GFP derepression: -3%[9.22 µM]; Ub-GFP proteasome: -8%[9.17 µM]; 15-hLO-2 inh: -5%[11.4 µM]; ALOX15 inhib: 3%[11.4 µM]; HBB splice mod: 0%[9.22 µM]

Results for CC(C)c1ccccc1OCCCCCNCCO ?
Tau filament bind: 13µM*; GFP derepression: -2%; Ub-GFP proteasome: 22%; 15-hLO-2 inh: 28%; ALOX15 inhib: 2%; HBB splice mod: 0%[9.22 µM]

How did COc1cc2ccccc2cc1C(=O)Nc1ccc(N2CCN(C)CC2)cc1 do in these assays?
Tau filament bind: 3.2µM*; GFP derepression: 0%; Ub-GFP proteasome: -1%; 15-hLO-2 inh: 40%; ALOX15 inhib: 11%; HBB splice mod: 1%[57.5 µM]

How did CC(C)c1ccc(Cn2ccc3c4c(N)nc(NC5CC5)nc4ccc32)cc1 do in these assays?
Tau filament bind: inactive; GFP derepression: 0%; Ub-GFP proteasome: 1%; 15-hLO-2 inh: 24%; ALOX15 inhib: 7.9µM*

How did CN(C)c1ccc(-c2nn3c(-c4ccncc4)nnc3s2)cc1 do in these assays?
Tau filament bind: -9%; GFP derepression: 0%; Ub-GFP proteasome: 7%; ALOX15 inhib: 12%; HBB splice mod: 5%

Results for N#CCCN1CCN(C(=S)c2ccc(-c3ccc(Cl)c(Cl)c3)o2)CC1 ?
Tau filament bind: 13µM*; GFP derepression: -2%; Ub-GFP proteasome: 7%; 15-hLO-2 inh: -23%; ALOX15 inhib: inconclusive

What do the screens show for `O=C1c2ccccc2C(=O)N1c1ccc(Cc2ccc(N3C(=O)c4ccccc4C3=O)cc2)cc1`?
Tau filament bind: 0%[11.4 µM]; GFP derepression: 3%[9.22 µM]; Ub-GFP proteasome: -11%[9.17 µM]; 15-hLO-2 inh: -3%[11.4 µM]; ALOX15 inhib: 13%[11.4 µM]; HBB splice mod: 1%[9.22 µM]

How did CC1CCCC2(C1)NC(=S)c1c(sc3c1CCCC3)N2 (centres undefined) do in these assays?
15-hLO-2 inh: 13µM*

What do the screens show for `O=C(O)c1c2c(c(O)c3c1CN(C1CCCCC1)CO3)OCN(C1CCCCC1)C2`?
Tau filament bind: -3%[11.4 µM]; GFP derepression: -3%[9.22 µM]; Ub-GFP proteasome: -9%[9.17 µM]; 15-hLO-2 inh: 6%[11.4 µM]; ALOX15 inhib: -9%[11.4 µM]; HBB splice mod: 2%[9.22 µM]

How did CCS(=O)(=O)Nc1c(C(=O)O)[nH]c2ccccc12 do in these assays?
Tau filament bind: 20µM*; GFP derepression: -3%; Ub-GFP proteasome: 2%; 15-hLO-2 inh: 7%; ALOX15 inhib: -1%; HBB splice mod: 2%

What do the screens show for `O=C1c2cccc(O)c2C(=O)c2c(O[C@@H]3O[C@H](CO)[C@@H](O)[C@H](O)[C@@H]3O)cccc21`?
Tau filament bind: -7%[11.4 µM]; GFP derepression: 2%[9.22 µM]; Ub-GFP proteasome: -2%[9.17 µM]; 15-hLO-2 inh: 10%[11.4 µM]; ALOX15 inhib: -3%[11.4 µM]; HBB splice mod: 0%[9.22 µM]

What do the screens show for `COC(=O)[C@@H]1CC2=CC(=O)CC[C@]2(C)[C@@]23O[C@@H]2C[C@@]2(C)[C@H](CC[C@@]24CCC(=O)O4)[C@@H]13`?
15-hLO-2 inh: 11%[0.0915 µM]

How did O=C1CCCC(O)=C1C=Nc1ccc(O)cc1 do in these assays?
15-hLO-2 inh: 8%; ALOX15 inhib: 4%

What do the screens show for `O=C(Nc1nc(-c2ccccc2)cs1)c1cccs1`?
Tau filament bind: 27%; GFP derepression: -2%; Ub-GFP proteasome: -12%; 15-hLO-2 inh: 35%; ALOX15 inhib: 13µM*; HBB splice mod: -1%[9.22 µM]

How did Nc1c2c(nc3ccccc13)CCCC2 do in these assays?
Tau filament bind: 44%; GFP derepression: 7%; Ub-GFP proteasome: -1%; 15-hLO-2 inh: 1%[0.0915 µM]; ALOX15 inhib: 13µM*!; HBB splice mod: 0%

Results for COc1ccc(OC)c(NS(=O)(=O)Cc2ccccc2)c1 ?
Tau filament bind: 16µM*; GFP derepression: 0%; Ub-GFP proteasome: -2%; 15-hLO-2 inh: -27%; ALOX15 inhib: -19%; HBB splice mod: 3%

What do the screens show for `CCCOc1ccc(N2C(=O)CC(N(O)c3ccccc3)C2=O)cc1` (centres undefined)?
Tau filament bind: 25µM*; GFP derepression: 0%; Ub-GFP proteasome: 0%; 15-hLO-2 inh: inconclusive; ALOX15 inhib: -15%; HBB splice mod: -2%[57.5 µM]

Results for CC(C)(C)c1ccc(OCC2CO2)cc1 (centres undefined) ?
Tau filament bind: 6%; 15-hLO-2 inh: -3%; ALOX15 inhib: -2%; HBB splice mod: -1%

Results for Oc1ccc(Cc2cc(Cl)cc(Cl)c2O)cc1Cl ?
Tau filament bind: 11%[11.4 µM]; GFP derepression: 5%[9.22 µM]; Ub-GFP proteasome: -5%[9.17 µM]; 15-hLO-2 inh: -18%[11.4 µM]; ALOX15 inhib: -24%[11.4 µM]; HBB splice mod: 1%[9.22 µM]

What do the screens show for `COc1ccccc1CN1CCC2(CC1)CCN(C(=O)c1csnn1)CC2`?
Tau filament bind: 5%; GFP derepression: 0%[9.22 µM]; Ub-GFP proteasome: 0%; 15-hLO-2 inh: 0%; ALOX15 inhib: 4%; HBB splice mod: 2%
